Only some compounds are listed: those with a hit (about 21% of all), similar ones and a draw of the others.
Cycloheximide cs = counter-screen hit for Shiga toxin inhibitors, cycloheximide. cell reporter, cycloheximide protein synthesis inhibition counterscreen. max response, %. actives 12% (n = 300,000); in the data active = max response mostly above about 13%, no sharp cut-off; inactive = mostly below about 14%; note: read at 38.3 µM for the half of the compounds with a filed dose
Pf growth 48h = P. falciparum growth inhibition at 48 hours (one generation). Potency, µM (series often up to 28.7 µM), most hits filed as inhibitors. P. falciparum luciferase growth in erythrocytes, 48 h. actives 5.9% (n = 310,000). AID 504832
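Compounds are pin-transferred into medium, infected erythrocytes (2% hematocrit, 0.1% parasitemia final) are added, and plates sit one parasite generation at 37 C in 5% CO2. Detection reagent is then added and luminescence measured.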
AMA1-RON2 inh = disrupts binding of P. falciparum AMA1 to RON2; AID 720542; Potency, µM (top dose mostly 58.2 µM), most hits filed as inhibitors; actives 0.2% (n = 360,000); AlphaScreen AMA1-biotinylated RON2 peptide binding; note: nearly all actives have a fitted effect of over 45% in size
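AMA1 (3D7) with his tag at 25 nM final met compounds first, then biotinylated RON2 peptide at 25 nM; detection used donor plus acceptor beads, 10 µg/mL apiece, read by AlphaScreen after 30 min at room temperature.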
HCV inh = inhibitors of hepatitis C virus infection | Potency, µM (doses to about 41.8 µM), most hits filed as inhibitors | AID 651820 | Huh7.5.1 HCVcc-Cre infection, luciferase reporter, 44 h | actives 3.4% (n = 340,000)
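Seed cells (1,000/well) for 4 h; treat with compound and infect with HCVcc-Cre, moi about 0.5. Incubate 44 h, then detect luciferase activity.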
Shiga toxin inh = Shiga toxin inhibition; Vero cells, Shiga toxin protein synthesis inhibition reporter; inhibition, % at 38.7 µM; actives 9.2% (n = 290,000); AID 2315; in the data active = inhibition mostly above about 28%, no sharp cut-off; inactive = mostly below about 43%
Pf growth 96h = P. falciparum growth inhibition at 96 hour, primary screen for plastid delayed-death inhibitors; P. falciparum luciferase reporter growth, 96 h; Potency, µM (top dose mostly 28.7 µM), usual class: inhibitors; actives 6.9% (n = 320,000)
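Parasite growth measured via integrated firefly luciferase reporter in P. falciparum. Infected erythrocytes at 2% hematocrit, 0.05% parasitemia final were treated 96 hours at 37 C under 5% CO2, and luminescence was read.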
Hits are given with their value; n = inactive; u = inconclusive; x = not tested or not shown; + = active, no number; [ ] = another dose, or the depositor's remark. Unless noted, calls come from the whole dose curve; as a rule, active = well fitted curve in the direction sought with a large enough effect; inconclusive = small, poorly fitted or top-dose-only effect, or another doubt; inactive = no such curve, though single readings can be large; an effect the other way counts as inactive or inconclusive.

SMILES | Cycloheximide cs | Pf growth 48h | AMA1-RON2 inh | HCV inh | Shiga toxin inh | Pf growth 96h
CC1=C(C(N)=O)C(c2cccs2)n2ncnc2N1 (stereo not drawn) | n | u | n | n | n | n
COc1ccc(CCN(Cc2nc3ccccc3c(=O)[nH]2)C(=O)c2ccco2)cc1 | n | u | n | n | n | n
O=C1CSC(=S)N1/N=C/c1ccc(O)c(O)c1O | n | u | u | n | n | u
CCCCCCNC(=O)c1c(O)c2cccc3c2n(c1=O)CCC3 | n | n | n | n | n | u
Cc1cccc(C)c1-n1nnnc1C1c2ccccc2C(=O)N1CCCN1CCOCC1 (stereo not drawn) | x | x | n | x | x | x
O=C(Nc1ccncc1)Nc1ccc(Cl)cc1Cl | n | 1.65µM | n | u | n | n
COc1cc([N+](=O)[O-])ccc1NC(=O)CN(C)C | n | n | n | u | n | n
CC(=O)Nc1ccc(-c2csc(Nc3ccc(S(N)(=O)=O)cc3)n2)cc1 | n | u | n | n | n | n
COc1ccc(CN2CCC(C(N)=O)CC2)cc1OCc1ccccc1 | n | n | u | n | n | u
Cc1ccccc1C(=O)NNC(=O)CSc1nc(-c2ccccc2)cc(=O)[nH]1 | n | n | n | n | n | u
COc1ccccc1NNC(=O)C(O)(c1ccccc1)c1ccccc1 | n | n | n | n | n | n
Cc1ccc(NS(=O)(=O)c2ccc(C(=O)N3CCCCCCC3)cc2)cc1 | 41 | u | n | n | 99 | 2.1µM
COc1ccc(Cl)cc1-c1cc(C(=O)Nc2ccc(C)c(NS(C)(=O)=O)c2)[nH]n1 | x | x | n | x | x | x
Cc1nn(-c2ccc(F)cc2)c(Cl)c1/C=N/NC(=O)c1cccc(S(=O)(=O)N2CCCC2)c1 | n | u | n | u | n | u
O=c1oc2ccccc2n1CSC1=NCCS1 | 19 | u | n | u | n | n
CC(=O)NC(c1ccccc1)c1nc(-c2cccs2)cs1 (stereo not drawn) | x | x | n | x | x | x
CC(C)Oc1ccc(S(=O)(=O)N2CCCCC2)cc1NC(=O)CN1C(=O)NC2(CCCC2)C1=O | x | 12µM | n | u | x | u
CC1=C(C(=O)N(C(C)C)C(C)C)CC(CC(=O)NCc2cccs2)C(=O)N1CCC1=CCCCC1 (stereo not drawn) | x | x | n | x | x | x
c1ccc(-c2cnc(-c3ccccc3)nc2)cc1 | 69 | n | n | n | 88 | x
CSc1ccccc1NC(=O)c1cccc(S(=O)(=O)N2CCN(C)CC2)c1 | 37 | n | n | n | 32 | u
CCOC(=O)c1ccc(CSc2ncn[nH]2)o1 | n | n | n | n | n | x
N/C(=N\N=C\c1ccc([N+](=O)[O-])cc1)c1nonc1N | 51.1 | n | n | n | 91.4 | n
O=C(Nc1ccc(-n2nncc2-c2ccco2)cc1)c1cccc(F)c1 | n | n | n | u | n | u
CCOC(=O)C1(Cc2cccc(Cl)c2)CCCN(CCO)C1 (stereo not drawn) | n | u | n | n | n | u
CCCc1nnc(SCC(=O)N2CCCC(C)C2)n1CCOC (stereo not drawn) | n | n | n | n | n | u
SMILES | Cycloheximide cs | Pf growth 48h | AMA1-RON2 inh | HCV inh | Shiga toxin inh | Pf growth 96h
Nc1ccc(S(=O)(=O)c2ccc(NC(=O)c3cccnc3)cc2)cc1 | x | x | n | n | x | x
O=C(c1ccc2c(=O)n(Cc3ccco3)c(=S)[nH]c2c1)N1CCN(c2ccccc2)CC1 | n | n | n | u | n | 11.7µM
O=C(NC1CCN(Cc2ccccc2)CC1)c1ccc(Cn2c(=S)[nH]c3ccc(N4CCOCC4)cc3c2=O)cc1 | 32.3 | u | n | u | 54.8 | n
N#CCc1ccc(OC(=O)c2ccncc2)cc1 | x | x | n | n | x | x
OC(CN1CCC(Cc2ccc(F)cc2)CC1)c1ccc(Cl)cc1 (stereo not drawn) | x | 1.5µM | x | x | x | 2.1µM
CC(C)CNC(=O)Cn1nc(C(F)(F)F)c2c1CCCC2 | n | n | n | n | n | 10µM
CN(C)Cc1c(O)ccc2c(-c3ccccc3)cc(=O)oc12 | n | n | n | n | n | 9.3µM
COc1ccc(-c2sc3ccc(N4CCOCC4)cc3c2C#CC2(O)CCCCC2)cc1 | x | x | n | 2.8µM | x | x
Cc1ccc(-n2nnnc2SCC(=O)c2cc(C)n(-c3cc(C)on3)c2C)c(C)c1 | n | u | n | u | n | n
O=C(CCc1nnc(COc2ccccc2)o1)NCCc1cccs1 | n | n | n | n | n | 10µM
C(=N\Nc1ccccc1)/c1nc2ccccc2s1 | 64.1 | n | n | n | 134.7 | n
COc1ccc(N=C2NC(=O)/C(=C/c3ccco3)S2)cc1 | 35.6 | u | n | n | n | 9.28µM
COc1ccc(-c2nc(NC(=O)C3CC(=O)N(Cc4ccco4)C3)sc2C)cc1 (stereo not drawn) | x | 11.7µM | n | u | x | u
COC(=O)[C@@H]1C[C@@]2(O)[C@H](O)[C@H](O)[C@H](O)C[C@H]2N1Cc1cc(OC)cc(OC)c1 | n | n | n | n[8.37 µM] | n | n
CCN(C(=O)c1cc2c(C)nc3ccccc3c2o1)c1cc(Cl)ccc1OC | n | u | n | 10µM | n | n
O=C(NCc1ccccc1)C1=C[C@H](c2csc3ccccc23)C[C@H](OCc2ccc(CO)cc2)O1 | n | 9.3µM | n | u | n | 13µM
O=C(COc1ccccc1Br)NCc1ccco1 | 19 | n | n | n | n | n
Fc1ccc(Oc2nc(-c3ccccn3)nc3ccccc23)cc1 | 51 | 1.7µM | n | n | 67 | 4.7µM
COc1c(C(O)CC(C)C)ccc2c1C(=O)OCc1cc(C)cc(O)c1O2 (stereo not drawn) | n | n | n | 2.24µM | n | n
CCCc1cc(C(N)=O)c(NC(=O)c2ccco2)s1 | 28.5 | n | n | u | + | 0.415µM
CC(=O)c1c(C)[nH]c(C(=O)N2CCN(c3ccccn3)CC2)c1C | n | n | n | n | n | u
Cc1ccc(NC(=S)NCC23C=CC(O2)C2C(=O)N(c4ccc(C)cc4)C(=O)C23)cc1 (stereo not drawn) | 56.4 | u | n | n | n | u
O=C(CN(Cc1ccc(Cl)cc1)S(=O)(=O)c1ccccc1)NCC1CCCO1 (stereo not drawn) | n | u | n | n | n | n
CC(NC(=O)COc1ccc(-c2nnco2)cc1)c1ccc(Cl)cc1Cl (stereo not drawn) | n | u | n | n | n | 13.1µM
CCc1ccc2c(Cl)c(C(=O)N/N=C/c3c[nH]c4ccccc34)sc2c1 | 22.3 | n | n | u | n | u
COc1ccccc1OCCCn1c(=O)sc2ccccc21 | 28 | n | n | u | n | n
CCc1nc(N2CCC3(CC2)OCCO3)c2nnn(Cc3ccccc3)c2n1 | n | u | n | u | n | n
Cc1ccc(-c2cc(C(F)F)n3ncc(C(=O)N4CCCc5ccccc54)c3n2)cc1 | n | u | n | n | n | n
CCOc1ccc(C(=O)NCCN2CCCCC2)c(OCC)c1 | n | u | n | n | n | n

Compound activity (PubChem)
